# Measured values as given in PubChem BioAssay (EPA / NIEHS).
# Records with an inconclusive call do not appear. Active and inactive are the calls of the source. Rule for the calls, unless noted: active = hit-call score of the fitted dose curve at least 0.9, where 1 is the maximum; inactive = score below 0.9.
# Legend:
# [1] = target: Nuclear respiratory factor 1 (Homo sapiens) (UniProt Q16656); assay: ATG_NRF1_CIS: Attagene CIS-FACTORIAL HepG2 Assay for human Nuclear Respiratory Factor 1 (NRF1) Orphan Gene (AID 2282987); conditions: HepG2 NRF1 cis-element reporter, Attagene multiplex; actives raise or lower the signal
# In short: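 Reporter mRNA induction or loss in HepG2 cells after 24 h dosing; cis-regulated reporter constructs report endogenous transcription-factor activity. Quantified by RT-PCR/capillary electrophoresis fluorescence, DMSO-referenced.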
# [2] = ATG_NFI_CIS: Attagene CIS-FACTORIAL HepG2 Assay for human Nuclear Factor I (NFI) (AID 2282989); conditions: HepG2 cis-regulatory reporter, NFI response element transcription; actives raise or lower the signal
# In short: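 Read-out: reporter mRNA via RT-PCR plus capillary electrophoresis with fluorescence detection. Transiently transfected HepG2 (endogenous TF activity on cis promoters), 24 h compound exposure; gain or loss of signal fitted against DMSO.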
# [3] = target: Myc proto-oncogene protein (Homo sapiens) (UniProt P01106); assay: ATG_Myc_CIS: Attagene CIS-FACTORIAL HepG2 Assay for human Myelocytomatosis (Myc) Proto-Oncogene Transcription Factor (AID 2282990); conditions: HepG2, Attagene cis-reporter transcription factor activity; actives raise or lower the signal
# In short: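 Transiently transfected HepG2 cells bearing cis-promoter reporter units for endogenous transcription factors; 24 h exposure. Reporter mRNA measured by RT-PCR, 6-FAM primer extension, HpaI cut and capillary electrophoresis; bidirectional fit relative to DMSO.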
# [4] = ATG_NF_kB_CIS: Attagene CIS-FACTORIAL HepG2 Assay for human Nuclear Factor Kappa B (NF-kB) (AID 2282991); conditions: HepG2 Attagene cis-factorial NF-kB reporter mRNA; actives raise or lower the signal
# In short: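 DMSO served as negative control and baseline for bidirectional curve fitting. Transiently transfected HepG2 cells were dosed for 24 h, then reporter transcripts were measured by RT-PCR with capillary electrophoresis detection.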
# [5] = ATG_NRF2_ARE_CIS: Attagene CIS-FACTORIAL HepG2 Assay for human Nuclear Factor Erythroid 2 Related Factor 2 (NFR2) response to Antioxidant Response Elements (ARE) (AID 2282992); conditions: HepG2 Attagene ARE/NRF2 reporter, transcription factor activity; actives raise or lower the signal;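 for AC50: reporter mRNA level measured by RT-PCR and capillary electrophoresis fluorescence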
# In short: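 Multiplexed reporter mRNA profiling in HepG2 after a 24 h chemical exposure. Curves fitted in both directions relative to DMSO negative control.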
# [6] = ATG_Oct_MLP_CIS: Attagene CIS-FACTORIAL HepG2 Assay for human Octamer-Binding Transcription Factor (Oct) (AID 2282993); conditions: HepG2 Attagene cis-factorial Oct reporter, mRNA; actives raise or lower the signal
# In short: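 Read-out: reporter mRNA via RT-PCR plus capillary electrophoresis of 6-FAM-labelled fragments. Transiently transfected HepG2, 24 h exposure, endogenous TF activity on cis elements. Gain or loss of signal fitted relative to DMSO.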
# [7] = target: Cellular tumor antigen p53 (Homo sapiens) (UniProt P04637); assay: ATG_p53_CIS: Attagene CIS-FACTORIAL HepG2 Assay for human p53 Transcription Factor (AID 2282994); conditions: HepG2 p53 cis-element reporter, Attagene mRNA; actives raise or lower the signal
# In short: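 Multiplexed reporter mRNA assay in human HepG2 liver cells; cis-regulated units report endogenous factor activity. Values come from bidirectional curve fitting against DMSO negative control after 24 h treatment.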
# [8] = BSK_3C_TissueFactor: BioMAP Diversity Plus: 3C Assay for Tissue Factor Biomarker Activity (AID 2282997); conditions: BioMAP 3C HUVEC, tissue factor biomarker readout; actives raise or lower the signal
# In short: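 HUVEC were treated 24 h, then surface tissue factor measured by ELISA and fitted bidirectionally against DMSO. Parallel SRB total-protein staining assessed overt cytotoxicity at the same time point.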
# [9] = BSK_3C_uPAR: BioMAP Diversity Plus: 3C Assay for Urokinase-type plasminogen activator receptor (uPAR) Biomarker Activity (AID 2282998); conditions: BioMAP 3C HUVEC, uPAR biomarker ELISA; actives raise or lower the signal
# In short: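 HUVEC primary cells; 24 h post-dose; uPAR by ELISA; gain or loss of signal fitted bidirectionally vs DMSO baseline.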
# [10] = BSK_3C_VCAM1: BioMAP Diversity Plus: 3C Assay for Vascular cell adhesion molecule 1 (VCAM1) Biomarker Activity (AID 2282999); conditions: BioMAP 3C HUVEC, VCAM1 ELISA, cytokine-stimulated; actives raise or lower the signal
# In short: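 Human umbilical vein endothelial cells (3C system), biomarker read by ELISA 24 h after dosing; bidirectional fit against DMSO baseline. Cytotoxicity tracked by SRB total-protein staining in parallel cultures at biomarker time.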
# [11] = BSK_4H_Eotaxin3: BioMAP Diversity Plus: 4H Assay for Eotaxin 3 Biomarker Activity (AID 2283000); conditions: primary human endothelial cells (HUVEC); actives raise or lower the signal;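 note: CCL26 protein level quantified by ELISA in parallel with SRB cytotoxicity check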
# In short: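 Eotaxin-3 (CCL26) levels were measured by ELISA in HUVEC primary cultures 24 h post-dosing. Gain or loss of signal was fitted in both directions, with DMSO serving as baseline and negative control.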
# [12] = read-out: Intercellular Adhesion Molecule 1 (ICAM1), ICAM1 (gene 3383); assay: BSK_3C_ICAM1: BioMAP Diversity Plus: 3C Assay for Intercellular Adhesion Molecule 1 (ICAM1) Biomarker Activity (AID 2283003); conditions: primary human endothelial cells (HUVEC); actives raise or lower the signal
# In short: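 Human vascular endothelial primary cells, 3C conditions, 24 h treatment. ICAM-1 by ELISA.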
# [13] = target: human Retinoic Acid Receptor beta (RARb), RARB (gene 5915) (UniProt P10826); assay: ATG_RARb_TRANS: Attagene TRANS-FACTORIAL HepG2 Assay for human Retinoic Acid Receptor beta (AID 2283004; active = hit-call score of the fitted dose curve at least 0.9, where 1 is the maximum)
# In short: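 HepG2 cells were transiently transfected with GAL4-UAS reporter units that report activity of exogenous chimeric NR-Gal4 proteins, then exposed to compound for 24 h. Reporter mRNA was quantified by RT-PCR with capillary electrophoresis fluorescence, as gain of signal over DMSO.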
# [14] = BSK_3C_Proliferation: Cell Proliferation Assessment in the BioMAP Diversity Plus: 3C Assay (AID 2283006); conditions: primary human endothelial cells (HUVEC)
# In short: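 Proliferation of human vascular endothelial primary cells after 48 h dosing, quantified as SRB-stained protein at 560 nm relative to DMSO.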
# [15] = target: Nuclear receptor subfamily 1 group I member 2 (Homo sapiens) (UniProt O75469); assay: ATG_PXR_TRANS: Attagene TRANS-FACTORIAL HepG2 Assay for human Pregnane X Receptor (PXR) (AID 2283008; active = hit-call score of the fitted dose curve at least 0.9, where 1 is the maximum)
# In short: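 Measures mRNA induction of a GAL4-UAS-driven reporter in human HepG2 cells transiently expressing PXR fused to Gal4, following 24 h treatment. DMSO served as negative control and baseline.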
# [16] = target: human Peroxisome Proliferator-activated Receptor alpha (PPARa), PPARA (gene 5465) (UniProt Q07869); assay: ATG_PPARa_TRANS: Attagene TRANS-FACTORIAL HepG2 Assay for human Peroxisome Proliferator-activated Receptor alpha (PPARa) (AID 2283001; active = hit-call score of the fitted dose curve at least 0.9, where 1 is the maximum)
# In short: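 Measures transcriptional activity of an exogenous chimeric PPARa-Gal4 protein in transiently transfected HepG2 cells after 24 h dosing. Reporter mRNA quantified via RT-PCR and capillary electrophoresis; DMSO served as negative control.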
# [17] = target: Retinoic acid receptor alpha (Homo sapiens) (UniProt P10276); assay: ATG_RARa_TRANS: Attagene TRANS-FACTORIAL HepG2 Assay for human Retinoic Acid Receptor alpha (RARa) (AID 2283005; active = hit-call score of the fitted dose curve at least 0.9, where 1 is the maximum)
# In short: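 HepG2 transiently transfected with multiplex GAL4-UAS reporter units including a human RARa–GAL4 chimera; 24 h compound exposure. Reporter mRNA quantified by RT-PCR, 6-FAM labeling and capillary electrophoresis; gain of signal versus DMSO.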
# [18] = target: human Retinoic Acid Receptor gamma (RARg), RARG (gene 5916) (UniProt P13631); assay: ATG_RARg_TRANS: Attagene TRANS-FACTORIAL HepG2 Assay for human Retinoic Acid Receptor gamma (RARg) (AID 2283009; active = hit-call score of the fitted dose curve at least 0.9, where 1 is the maximum)
# In short: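 HepG2, RARg-GAL4 TRANS system, 24 h exposure; reporter mRNA by RT-PCR + CE fluorescence; increase over DMSO.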
# [19] = target: human Peroxisome Proliferator-activated Receptor delta (PPARd), PPARD (gene 5467) (UniProt Q03181); assay: ATG_PPARd_TRANS: Attagene TRANS-FACTORIAL HepG2 Assay for human Peroxisome Proliferator-activated Receptor delta (PPARd) (AID 2283002; active = hit-call score of the fitted dose curve at least 0.9, where 1 is the maximum)
# In short: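 HepG2 cells transiently transfected with GAL4-UAS multiplexed reporter units driven by exogenous chimeric NR-GAL4 proteins; 24 h compound exposure. Reporter mRNA measured by RT-PCR, 6-FAM primer extension, HpaI digestion and capillary electrophoresis; gain of signal fitted relative to DMSO.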
# [20] = target: Peroxisome proliferator-activated receptor gamma (Homo sapiens) (UniProt P37231); assay: ATG_PPARg_TRANS: Attagene TRANS-FACTORIAL HepG2 Assay for human Peroxisome Proliferator-activated Receptor-gamma (PPARg) (AID 2283007; active = hit-call score of the fitted dose curve at least 0.9, where 1 is the maximum)
# In short: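 Chimeric NR-Gal4 transactivation is measured in transiently transfected HepG2 cells by reporter mRNA induction at 24 h. Detection uses RT-PCR with fluorescent labelling and capillary electrophoresis; DMSO defines baseline.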
# Chain of Nuclear respiratory factor 1 (Homo sapiens) (Q16656 whole entry, looked up): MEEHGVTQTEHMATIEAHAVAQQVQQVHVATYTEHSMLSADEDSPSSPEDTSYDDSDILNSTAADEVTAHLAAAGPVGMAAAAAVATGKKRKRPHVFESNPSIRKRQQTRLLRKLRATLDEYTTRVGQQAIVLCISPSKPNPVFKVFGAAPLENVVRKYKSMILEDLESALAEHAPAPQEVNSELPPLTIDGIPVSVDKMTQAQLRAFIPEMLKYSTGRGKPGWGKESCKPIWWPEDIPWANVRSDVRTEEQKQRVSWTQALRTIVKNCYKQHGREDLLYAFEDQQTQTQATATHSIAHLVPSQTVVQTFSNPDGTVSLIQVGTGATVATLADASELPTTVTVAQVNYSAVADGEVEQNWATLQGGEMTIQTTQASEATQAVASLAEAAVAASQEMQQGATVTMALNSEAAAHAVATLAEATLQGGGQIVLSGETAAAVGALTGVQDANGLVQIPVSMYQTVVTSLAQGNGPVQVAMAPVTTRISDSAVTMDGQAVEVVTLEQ
# Chain of Cellular tumor antigen p53 (Homo sapiens) (P04637 whole entry, looked up): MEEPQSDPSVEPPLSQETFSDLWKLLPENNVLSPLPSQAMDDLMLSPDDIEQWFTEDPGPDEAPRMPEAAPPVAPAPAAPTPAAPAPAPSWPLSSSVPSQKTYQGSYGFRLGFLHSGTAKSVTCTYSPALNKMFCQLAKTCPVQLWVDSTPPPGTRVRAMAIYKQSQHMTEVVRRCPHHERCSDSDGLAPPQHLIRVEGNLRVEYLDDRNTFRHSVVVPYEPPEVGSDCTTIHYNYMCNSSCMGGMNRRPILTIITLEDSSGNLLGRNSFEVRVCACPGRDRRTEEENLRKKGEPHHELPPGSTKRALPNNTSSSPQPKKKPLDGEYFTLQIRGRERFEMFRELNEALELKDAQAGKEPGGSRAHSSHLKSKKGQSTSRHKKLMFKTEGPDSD
# Chain of Nuclear receptor subfamily 1 group I member 2 (Homo sapiens) (O75469 whole entry, looked up, the tested form may be a part): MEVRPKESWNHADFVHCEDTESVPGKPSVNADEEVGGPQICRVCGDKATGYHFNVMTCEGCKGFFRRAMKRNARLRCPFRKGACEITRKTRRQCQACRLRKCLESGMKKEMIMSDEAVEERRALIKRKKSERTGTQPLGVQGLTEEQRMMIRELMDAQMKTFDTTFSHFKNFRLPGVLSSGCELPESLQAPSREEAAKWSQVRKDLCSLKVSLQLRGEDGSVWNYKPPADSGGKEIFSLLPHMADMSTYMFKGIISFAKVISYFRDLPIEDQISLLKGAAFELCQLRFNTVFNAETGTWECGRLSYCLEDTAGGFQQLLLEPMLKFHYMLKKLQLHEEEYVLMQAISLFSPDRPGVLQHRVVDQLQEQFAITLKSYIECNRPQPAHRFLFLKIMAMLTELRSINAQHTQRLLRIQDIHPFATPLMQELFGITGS
# Chain of Myc proto-oncogene protein (Homo sapiens) (P01106 whole entry, looked up): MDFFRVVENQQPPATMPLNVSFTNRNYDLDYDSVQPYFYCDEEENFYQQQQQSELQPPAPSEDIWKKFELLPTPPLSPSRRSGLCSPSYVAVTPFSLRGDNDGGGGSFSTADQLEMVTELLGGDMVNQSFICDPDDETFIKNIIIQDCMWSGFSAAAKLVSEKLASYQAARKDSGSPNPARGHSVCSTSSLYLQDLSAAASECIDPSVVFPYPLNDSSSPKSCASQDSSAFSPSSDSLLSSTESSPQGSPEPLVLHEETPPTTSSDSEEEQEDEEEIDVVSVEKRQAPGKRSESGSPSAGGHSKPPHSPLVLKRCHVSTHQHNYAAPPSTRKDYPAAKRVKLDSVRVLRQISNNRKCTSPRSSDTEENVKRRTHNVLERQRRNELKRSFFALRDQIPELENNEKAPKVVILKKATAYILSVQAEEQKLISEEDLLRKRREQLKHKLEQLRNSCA
# Chain of human Peroxisome Proliferator-activated Receptor delta (PPARd), PPARD (gene 5467) (Q03181 whole entry, looked up, the tested form may be a part): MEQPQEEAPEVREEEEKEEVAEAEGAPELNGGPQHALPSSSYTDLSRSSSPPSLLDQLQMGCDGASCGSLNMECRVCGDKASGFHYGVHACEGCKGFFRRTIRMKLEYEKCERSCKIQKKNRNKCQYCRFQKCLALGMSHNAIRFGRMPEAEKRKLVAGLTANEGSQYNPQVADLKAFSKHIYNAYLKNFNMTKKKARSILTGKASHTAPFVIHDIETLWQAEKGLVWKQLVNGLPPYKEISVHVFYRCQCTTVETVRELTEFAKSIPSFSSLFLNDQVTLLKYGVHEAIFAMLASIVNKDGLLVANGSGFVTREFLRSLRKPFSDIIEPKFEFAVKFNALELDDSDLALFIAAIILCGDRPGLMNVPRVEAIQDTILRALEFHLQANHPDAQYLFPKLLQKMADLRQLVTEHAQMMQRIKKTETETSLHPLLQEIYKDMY
# Chain of Peroxisome proliferator-activated receptor gamma (Homo sapiens) (P37231 whole entry, looked up, the tested form may be a part): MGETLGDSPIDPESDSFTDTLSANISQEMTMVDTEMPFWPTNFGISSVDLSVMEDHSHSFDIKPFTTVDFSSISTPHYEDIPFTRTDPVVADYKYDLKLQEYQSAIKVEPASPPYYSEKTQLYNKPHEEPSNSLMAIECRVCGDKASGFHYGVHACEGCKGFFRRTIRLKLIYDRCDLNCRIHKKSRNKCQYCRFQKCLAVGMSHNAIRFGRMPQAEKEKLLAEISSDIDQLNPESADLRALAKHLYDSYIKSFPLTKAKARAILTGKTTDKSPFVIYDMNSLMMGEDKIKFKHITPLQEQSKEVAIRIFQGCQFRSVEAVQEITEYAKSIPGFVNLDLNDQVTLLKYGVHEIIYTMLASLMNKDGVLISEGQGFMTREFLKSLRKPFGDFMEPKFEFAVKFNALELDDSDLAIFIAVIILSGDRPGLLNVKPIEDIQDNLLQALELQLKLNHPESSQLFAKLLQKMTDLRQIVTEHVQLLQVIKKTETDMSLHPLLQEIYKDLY
# Chain of human Retinoic Acid Receptor gamma (RARg), RARG (gene 5916) (P13631 whole entry, looked up, the tested form may be a part): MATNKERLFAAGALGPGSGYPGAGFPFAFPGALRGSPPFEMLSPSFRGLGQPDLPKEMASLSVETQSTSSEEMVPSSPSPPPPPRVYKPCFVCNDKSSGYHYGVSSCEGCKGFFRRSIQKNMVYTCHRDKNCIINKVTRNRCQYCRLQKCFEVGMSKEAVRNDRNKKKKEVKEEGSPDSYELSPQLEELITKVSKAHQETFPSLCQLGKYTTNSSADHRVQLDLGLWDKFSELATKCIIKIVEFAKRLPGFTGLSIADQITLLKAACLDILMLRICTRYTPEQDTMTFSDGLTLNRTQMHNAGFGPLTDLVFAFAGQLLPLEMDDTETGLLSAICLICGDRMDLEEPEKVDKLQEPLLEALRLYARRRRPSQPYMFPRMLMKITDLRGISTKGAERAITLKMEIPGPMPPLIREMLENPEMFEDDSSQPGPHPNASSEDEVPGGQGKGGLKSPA
# Chain of Retinoic acid receptor alpha (Homo sapiens) (P10276 whole entry, looked up, the tested form may be a part): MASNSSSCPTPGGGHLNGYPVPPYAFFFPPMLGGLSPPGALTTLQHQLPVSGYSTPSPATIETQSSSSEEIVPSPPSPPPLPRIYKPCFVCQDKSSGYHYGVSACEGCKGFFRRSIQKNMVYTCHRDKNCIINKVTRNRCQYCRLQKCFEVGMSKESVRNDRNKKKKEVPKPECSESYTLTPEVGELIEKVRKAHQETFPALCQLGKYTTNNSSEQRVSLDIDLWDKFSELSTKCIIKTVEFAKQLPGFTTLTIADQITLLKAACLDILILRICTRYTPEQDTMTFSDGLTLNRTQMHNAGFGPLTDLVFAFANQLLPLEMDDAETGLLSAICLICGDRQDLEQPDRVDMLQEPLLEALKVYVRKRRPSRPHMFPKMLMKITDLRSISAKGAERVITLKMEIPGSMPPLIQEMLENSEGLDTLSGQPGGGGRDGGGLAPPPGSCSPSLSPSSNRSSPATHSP
# Chain of human Retinoic Acid Receptor beta (RARb), RARB (gene 5915) (P10826 whole entry, looked up, the tested form may be a part): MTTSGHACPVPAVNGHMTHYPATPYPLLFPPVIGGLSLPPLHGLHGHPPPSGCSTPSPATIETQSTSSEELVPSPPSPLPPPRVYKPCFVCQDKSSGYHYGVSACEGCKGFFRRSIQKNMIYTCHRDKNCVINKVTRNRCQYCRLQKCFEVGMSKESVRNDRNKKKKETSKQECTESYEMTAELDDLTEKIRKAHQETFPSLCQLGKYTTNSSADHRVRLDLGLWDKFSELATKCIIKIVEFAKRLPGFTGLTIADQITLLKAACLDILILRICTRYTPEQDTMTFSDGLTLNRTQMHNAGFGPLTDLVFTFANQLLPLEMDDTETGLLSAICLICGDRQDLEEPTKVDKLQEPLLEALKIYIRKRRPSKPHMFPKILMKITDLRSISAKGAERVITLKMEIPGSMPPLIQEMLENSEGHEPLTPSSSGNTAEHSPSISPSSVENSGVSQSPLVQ
# Chain of human Peroxisome Proliferator-activated Receptor alpha (PPARa), PPARA (gene 5465) (Q07869 whole entry, looked up, the tested form may be a part): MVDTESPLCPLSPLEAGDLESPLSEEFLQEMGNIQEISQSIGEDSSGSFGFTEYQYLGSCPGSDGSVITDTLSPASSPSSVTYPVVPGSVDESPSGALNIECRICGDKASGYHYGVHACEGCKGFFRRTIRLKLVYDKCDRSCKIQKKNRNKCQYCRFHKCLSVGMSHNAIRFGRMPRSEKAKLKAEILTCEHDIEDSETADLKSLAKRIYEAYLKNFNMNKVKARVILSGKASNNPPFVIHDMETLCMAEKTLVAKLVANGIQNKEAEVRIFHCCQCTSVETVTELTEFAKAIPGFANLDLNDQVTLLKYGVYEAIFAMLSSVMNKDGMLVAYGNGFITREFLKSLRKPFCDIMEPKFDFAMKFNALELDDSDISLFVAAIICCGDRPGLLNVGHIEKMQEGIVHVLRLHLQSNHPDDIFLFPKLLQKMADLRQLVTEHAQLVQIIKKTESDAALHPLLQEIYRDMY
smiles,measurement,setting,value
S=C1NCCN1,outcome,[1],inactive
same,outcome,[2],inactive
same,outcome,[3],inactive
same,outcome,[4],inactive
same,outcome,[5],inactive
same,outcome,[6],inactive
same,outcome,[7],inactive
same,outcome,[8],inactive
same,outcome,[9],inactive
same,outcome,[10],inactive
same,outcome,[11],inactive
same,outcome,[12],inactive
same,outcome,[13],inactive
same,outcome,[14],inactive
same,outcome,[15],inactive
CC1=NNC(=O)N(/N=C/c2cccnc2)C1,outcome,[1],inactive
same,outcome,[2],inactive
same,outcome,[3],inactive
same,outcome,[4],inactive
same,outcome,[5],inactive
same,outcome,[6],inactive
same,outcome,[7],inactive
same,outcome,[8],inactive
same,outcome,[9],inactive
same,outcome,[10],inactive
same,outcome,[11],inactive
same,outcome,[16],inactive
same,outcome,[12],inactive
same,outcome,[17],inactive
same,outcome,[15],inactive
same,outcome,[18],inactive
CC(COc1ccc(Oc2ccccc2)cc1)Oc1ccccn1 (centres undefined),outcome,[1],inactive
same,outcome,[2],inactive
same,outcome,[3],inactive
same,AC50,[4],13.8 µM (active)
same,AC50,[5],7.23 µM (active)
same,AC50,[6],13 µM (active)
same,outcome,[7],inactive
same,AC50,[9],23.6 µM (active)
same,outcome,[10],inactive
same,outcome,[11],inactive
same,outcome,[19],inactive
same,outcome,[12],inactive
same,outcome,[14],inactive
same,AC50,[20],14.5 µM (active)
same,outcome,[15],inactive
CNc1cnn(-c2cccc(C(F)(F)F)c2)c(=O)c1Cl,outcome,[1],inactive
same,outcome,[2],inactive
same,outcome,[3],inactive
same,outcome,[4],inactive
same,AC50,[5],17.1 µM (active)
same,AC50,[6],13.7 µM (active)
same,outcome,[7],inactive
same,outcome,[9],inactive
same,outcome,[10],inactive
same,outcome,[11],inactive
same,outcome,[19],inactive
same,outcome,[12],inactive
same,outcome,[13],inactive
same,outcome,[17],inactive
same,outcome,[14],inactive
same,outcome,[20],inactive
same,outcome,[15],inactive
same,outcome,[18],inactive
